Data as given in PubChem BioAssay (Tox21).
Where “and” joins values, the source holds several entries; their conditions need not be identical. Equal entries are not always repeated. Inconclusive results are not listed. Where a call stands in place of a potency, no number is given. Calls of active or inactive are those of the source. Calls come from the whole dose curve; as a rule, active = well fitted cell-killing curve with a large enough effect in the repeat runs; inconclusive = weak or mixed curves, or effect the other way; inactive = flat fitted curve, though single readings scatter.

test: qHTS RealTime-Glo MT Cell Viability Assay in HEK293 cells - 32 hour (AID 1224868); settings: RealTime-Glo luminescence; series mostly up to 76.8 µM; note: nearly all actives have a fitted effect of over 50% in size
Description: National Center for Advancing Translational Sciences [NCATS]
NIH Chemical Genomics Center [NCGC]
U.S. Environmental Protection Agency [EPA]
National Institutes of Environmental Health Sciences [NIEHS]
National Toxicology Program [NTP]
U.S. Food and Drug Administration [FDA]
Measure of cell viability is critical in the cell-base assay. Analysis of cell viability is necessary for the characterization of cell responses to cytotoxic drugs and environmental stress. A RealTime-Glo MT Cell Viability Assay to monitor cell viability in real time of continues cell culture during 40 hours of compound treatment was used to screen Tox21 10K library compounds in Hek293 cells. The RealTime-Glo MT Cell Viability Assay is a nonlytic, homogeneous, bioluminescent method to measure cell viability in real time using a simple, plate-based method. The assay involves adding NanoLuc luciferase and a cell-permeant prosubstrate to cells in culture. Viable cells reduce the proprietary prosubstrate to generate a substrate for NanoLuc luciferase. This substrate diffuses from cells into the surrounding culture medium, where it is rapidly used by the NanoLuc Enzyme to produce a luminescent signal. The signal correlates with the number of viable cells, making the assay well suited for cytotoxicity studies.
Tox21 Assay Protocol Summary:
The mixture of Hek293 cell suspension and reagents were dispensed at 600cells/6 ul/well in 1536-well tissue culture treated black solid bottom plates using a Multidrop dispenser. After the assay plates were incubated at a 37 C/5% CO2 incubator for 5 hours, 23 nL of compounds dissolved in DMSO, positive and negative controls was transferred to the assay plate by a pintool work station. The plates were incubated at 37 C for 40 hours. The luminescence intensity were measured at 0h, 8h, 16h, 24h, 32h and 40h time points using ViewLux plate reader during compound treatment.
Potency is the fitted concentration of half-maximal effect.

| SMILES | Potency |
| --- | --- |
| Nc1c2c(nc3ccccc13)CCCC2 | inactive |
| CC(C)C(=O)Nc1ccc([N+](=O)[O-])c(C(F)(F)F)c1 | 12.6 µM (active) and 19.5 µM (active) and 9.52 µM (active) |
| O=C(Nc1ncc([N+](=O)[O-])s1)c1cccs1 | inactive |
| O=C1NC(=O)C(c2ccccc2)(c2ccccc2)N1 | inactive |
| NS(=O)(=O)c1cc2c(cc1Cl)NCNS2(=O)=O | inactive |
| CN(C)CCOC(C)(c1ccccc1)c1ccccn1 (stereo not given) | inactive |
| CCCCC1(COC(=O)CCC(=O)O)C(=O)N(c2ccccc2)N(c2ccccc2)C1=O | inactive |
| Nc1c(N=Nc2ccc(-c3ccc(N=Nc4cc(S(=O)(=O)O)c5ccccc5c4N)cc3)cc2)cc(S(=O)(=O)O)c2ccccc12 | 38.9 µM (active) |
| NC(=O)n1c(O)c(C(=O)c2cccs2)c2cc(Cl)ccc21 | inactive |
| C=C1CC[C@H](O)C/C1=C\C=C1/CCC[C@]2(C)[C@@H]([C@H](C)CCCC(C)C)CC[C@@H]12 | 43.2 µM (active) |
| Nc1ccc([N+](=O)[O-])cc1O | inactive |
| O=C1O[C@H]([C@@H](O)CO)C(O)=C1O | inactive |
| O=C(O)CC(O)C(=O)O (stereo not given) | inactive |
| CCCCOC(=O)c1ccc(O)cc1 | 24.8 µM (active) |
| CCCCCCCCCCCCCCCC[N+](C)(C)Cc1ccccc1 | 7.14 µM (active) and 11.2 µM (active) and 3.38 µM (active) |
| C1CCC(C(CC2CCCCN2)C2CCCCC2)CC1 (stereo not given) | 10.7 µM (active) |
| CCOC(N)=O | inactive |
| C=CCc1ccc(O)c(OC)c1 | inactive |
| NC(=O)c1cccnc1 | inactive |
| CCCCC(CC)C(=O)O (stereo not given) | inactive |

| SMILES | Potency |
| --- | --- |
| CNNCc1ccc(C(=O)NC(C)C)cc1 | inactive |
| Cc1ncc([N+](=O)[O-])n1C | inactive |
| CN1CCC[C@H]1c1cccnc1 | inactive |
| NS(=O)(=O)O | inactive |
| CN(C)C(=S)SC(=S)N(C)C | 1.78 µM (active) and 1.55 µM (active) and 6.74 µM (active) |
| CCN(CC)C(=O)c1cccc(C)c1 | inactive |
| CC12CCC(CC1)C(C)(C)O2 | inactive |
| CN(N=O)C(=O)N[C@@H]1[C@@H](O)[C@H](O)[C@@H](CO)O[C@@H]1O | inactive |
| CN1[C@@H]2CC(OC(=O)[C@H](CO)c3ccccc3)C[C@H]1[C@@H]1O[C@@H]12 (stereo not given in full) | inactive |
| O=CC(=O)c1ccccc1 | inactive |
| CCc1nc(N)nc(N)c1-c1ccc(Cl)cc1 | 3.52 µM (active) and 12.3 µM (active) |
| O=S1(=O)OC(c2ccc(O)cc2)(c2ccc(O)cc2)c2ccccc21 | inactive |
| COc1ccc2c(c1)c(CC(=O)O)c(C)n2C(=O)c1ccc(Cl)cc1 | inactive |
| CCCCNC(=O)NS(=O)(=O)c1ccc(C)cc1 | inactive |
| C=C(C)C(=O)OCC(C)O (stereo not given) | inactive |
| NC(CO)(CO)CO | inactive |
| COc1ccc2cc(S(=O)(=O)N[C@H](CC(=O)N[C@H](Cc3ccc(CN4[C@H](C)CCC[C@@H]4C)cc3)C(=O)N(C)C(C)C)c3ccc4c(c3)OCO4)ccc2c1 | 26.1 µM (active) |
| C/C=C/C=C/C(=O)O | inactive |
| Cc1cc(=O)oc2cc(O)ccc12 | inactive |
| CC(=O)C(=O)O | inactive |
